B1: ENSMUSG00000043670.158|Diras1 (ssRNA)
RNA: GGGAGUUCUACAGUCCGACGAUCGCUUCGAUAUCCGCAUGCUACUGCUGAGAUAGAGACCUUGGCACAGUGGCACCUCGACAGCCACCCCGACUGGGGGUUUGGGGUGCUGAGGGUGGGGUGCCCAGCUGAGAGUCUAUCAGCAAAGUCCCUGUGUGCGGUGAUAGGACUAGUGGCUGCUGCCCUAGGGCUCUGACAGAAUCUGAGCCUCUUUGCUGGUCAUGUGUACUCUGGAGACUGUCCCCCAUGUCUGCCCUGAGUUACGGAGCCCCUGUGGUAUCUGCGAGACUGUCCAGGAGACUUGCUCUUGCGGUCGCACUAGUGUGGAAUUCUCGGGUGUCAAGG
B2: ENSMUSG00000022095.20|Fam160b2|21:25;227:231 (ssRNA)
RNA: GGGAGUUCUACAGUCCGACGAUCGCUUCGAUAUCCGCAUGCUAGGUGGGGGAAGAUUCCUGCCACACAACUUCUGCCCACGGGCAGUCUCCUGCCUGGCCAUGCUGCCACUCUGUCCUCCAUGCCGGGGACUUCAGCUGCAGGACACCUCACCUGUUGACCCCACGAGCUGAGGUUUCAAGGAGGUGCUGGCUCCUAAGGCAGUGGUAUUCUUGGAGCCUUUUAGAGGAGCUAGAGGAUGGCCAGUGAGCGCCUAGAUGCUGCCCUGCAACACAUGCGUGACUAUCUCUGCUAUAUUGUGACCCUCUUGCGGUCGCACUAGUGUGGAAUUCUCGGGUGUCAAGG
B3: ENSMUSG00000035202.138|Lars2 (ssRNA)
RNA: GGGAGUUCUACAGUCCGACGAUCGCUUCGAUAUCCGCAUGCUAAUAAAGGAUUUUAAAUUUUUUUACAAGUGAGAACCUAGCAUGUCAAGGUCCUAGGUUCCAUCUCCAACACGAAAAAAGCAAGGCAACUCUACCAAAGAAACUAAUUACAUACUUGUAUUCCCAAUAUGUGAGAAGCUGAGGAAGGAGGAUCAUGAGUUUAAAGCCAUCCUUGGUUACAUGAGACUCUUGUCUCAAAGAACUACCAGGGAUCCUAAUGGACAACAAAGGUUGAAAACCAUUGAAUUAAUAAAUGUUGUGAACUCUUGCGGUCGCACUAGUGUGGAAUUCUCGGGUGUCAAGG
B4: ENSMUSG00000061578.722|Ksr2 (ssRNA)
RNA: GGGAGUUCUACAGUCCGACGAUCGCUUCGAUAUCCGCAUGCUAUCUCUGAAUGUACGUGGGGGACUCCAACAGAUGUUGGGAGAAGACUCAAUAUGAGCAUACGGGGUCAUUGUUCAAUCCUGUAUCAAGACCUUGGAGUUGUCUAAGGCUGUGGGUUUUAAAUACCUGCUGCAGGCCUCCCAUCUCUGGCUCUUUGUUUCCACUCUGGCCCAAGUUUGAGUCUCCAUAUGGGCCCUUCCUGUCCUCAUGCCCUGCCUGUCUUCAUUCCACCCAUCCACCCUCCUAAGGAUUGGUCUUGUUCCCUCUUGCGGUCGCACUAGUGUGGAAUUCUCGGGUGUCAAGG
B5: ENSMUSG00000058297.267|Spock2 (ssRNA)
RNA: GGGAGUUCUACAGUCCGACGAUCGCUUCGAUAUCCGCAUGCUAUGAUAUAUUUGAUGAAGAAUUCCUUACCUGGGCCUCUGAUACCCUUUGGUACGCGUACGUGUGUGUGGCGCGUAUACGUGUGUGUGUGUGUGUGUGUGUGUGUGUGUGUGUGUGUGUGUGAGAGAGAGAGAGAGAGAGAGAGAGAGAGAGAGAGAGAAAGAGAGAGAGAAUGAGAGAGAAUGAGAGAGAGAAUACCCGAGGGCCACCCUGAUGCCCAGGAAGAGUGAGGGCAGCCCCCUGUGUGGUGGAAGAGGCUGGGCCUCUUGCGGUCGCACUAGUGUGGAAUUCUCGGGUGUCAAGG
B6: ENSMUSG00000058297.266|Spock2 (ssRNA)
RNA: GGGAGUUCUACAGUCCGACGAUCGCUUCGAUAUCCGCAUGCUAUUUCCUUGAUAUAUUUGAUGAAGAAUUCCUUACCUGGGCCUCUGAUACCCUUUGGUACGCGUACGUGUGUGUGGCGCGUAUACGUGUGUGUGUGUGUGUGUGUGUGUGUGUGUGUGUGUGUGUGUGAGAGAGAGAGAGAGAGAGAGAGAGAGAGAGAGAGAGAAAGAGAGAGAGAAUGAGAGAGAAUGAGAGAGAGAAUACCCGAGGGCCACCCUGAUGCCCAGGAAGAGUGAGGGCAGCCCCCUGUGUGGUGGAAGAGGCUCUUGCGGUCGCACUAGUGUGGAAUUCUCGGGUGUCAAGG
B7: ENSMUSG00000058297.268|Spock2 (ssRNA)
RNA: GGGAGUUCUACAGUCCGACGAUCGCUUCGAUAUCCGCAUGCUAAUUUGAUGAAGAAUUCCUUACCUGGGCCUCUGAUACCCUUUGGUACGCGUACGUGUGUGUGGCGCGUAUACGUGUGUGUGUGUGUGUGUGUGUGUGUGUGUGUGUGUGUGUGUGAGAGAGAGAGAGAGAGAGAGAGAGAGAGAGAGAGAGAAAGAGAGAGAGAAUGAGAGAGAAUGAGAGAGAGAAUACCCGAGGGCCACCCUGAUGCCCAGGAAGAGUGAGGGCAGCCCCCUGUGUGGUGGAAGAGGCUGGGCAGCUAGCUCUUGCGGUCGCACUAGUGUGGAAUUCUCGGGUGUCAAGG
B8: ENSMUSG00000058297.271|Spock2 (ssRNA)
RNA: GGGAGUUCUACAGUCCGACGAUCGCUUCGAUAUCCGCAUGCUAUACCUGGGCCUCUGAUACCCUUUGGUACGCGUACGUGUGUGUGGCGCGUAUACGUGUGUGUGUGUGUGUGUGUGUGUGUGUGUGUGUGUGUGUGUGAGAGAGAGAGAGAGAGAGAGAGAGAGAGAGAGAGAGAAAGAGAGAGAGAAUGAGAGAGAAUGAGAGAGAGAAUACCCGAGGGCCACCCUGAUGCCCAGGAAGAGUGAGGGCAGCCCCCUGUGUGGUGGAAGAGGCUGGGCAGCUAGCUACUGGGGACCUUGUGCCUCUUGCGGUCGCACUAGUGUGGAAUUCUCGGGUGUCAAGG
B9: ENSMUSG00000031028.129|Tub (ssRNA)
RNA: GGGAGUUCUACAGUCCGACGAUCGCUUCGAUAUCCGCAUGCUACCAAAUAUCUGAGUGGAUGGGGAUGAUAGGAGUCAUCCAGUAGACUCCCUACAUCAGGGCUCUCAGCAGCCCCAGCACAACACCUAUGACACACACACAGGAUCUAGGUCACCAUUCAAGUAAUGGUAUGCUUCAGGAAGAAUGUCCUCUCUGGGAAGACUCAGCUCCCAUUAUUGCCAGCAUGCCAUGAUCAGUGAGGGCUGUGUGCCAUGCUUAGGGGGAUGGCGCAGGGUGAGGGGAGCAGAGGAUAUUUUAGGGCCCUCUUGCGGUCGCACUAGUGUGGAAUUCUCGGGUGUCAAGG
B10: ENSMUSG00000058297.78|Spock2 (ssRNA)
RNA: GGGAGUUCUACAGUCCGACGAUCGCUUCGAUAUCCGCAUGCUACUCAGCCCAACACCUGGAAUCCCUGCCCUGCCUAAUCAGCCCUACCCCAUCCUGCCUUUCUUCCUUCCUCUUCUGAGGCCAGGGAGAGGGAGGGAGGGCAGGCAGCUGAAAGCUGAGCGUCCUCCCCAAAUUGGGCUGAUUUGAUAUGAAAGCCCCACCACGGUCUUGUGGUGAUGAGGCAGGACCUGUACACACAGCAAGGCUUACUAUCCGUCUCCUGACAUCCGAAGAGCUCGUCGCAGGUGUGUCUAAUGGCCCUUCUCUUGCGGUCGCACUAGUGUGGAAUUCUCGGGUGUCAAGG
B11: ENSMUSG00000031028.156|Tub|40:45;125:130 (ssRNA)
RNA: GGGAGUUCUACAGUCCGACGAUCGCUUCGAUAUCCGCAUGCUAAGCUCCCAUUAUUGCCAGCAUGCCAUGAUCAGUGAGGGCACACACCCAUGCUUAGGGGGAUGGCGCAGGGUGAGGGGAGCAGAGGAUAUUUUAGGGCCACAAGAGCUCAGAGGUAGCGGACCUCACACACGUUCACCAACAGCAAUGCUGAUCCCUGAGUAUAGGGCACAUGUCUCUUGGUUACCUCACUGGUUAAUGGCAGAGUUGAGAACCUCAAAUUCUUUUGUUCCUACUGUUGCCCAGAAACUAGACUCUCUGACCUCUUGCGGUCGCACUAGUGUGGAAUUCUCGGGUGUCAAGG
B12: ENSMUSG00000028439.157|Fam219a (ssRNA)
RNA: GGGAGUUCUACAGUCCGACGAUCGCUUCGAUAUCCGCAUGCUAUAGCUCAAAGUCCAGGAGCCAGGCUUCCAGAAAGGCUCUUCAAGAGCAAGCUUAAGGAAAUACAGUGAGCCAAGUGGCUGUAUGAUAUGGUAUGGUAUGGUAUGGUAUGGUAUGGUAUGGUAUGCACAUGUGUGUGCAUGUGUGUGUGCCUGUGUGUGUGCGUGUGCGUGUGUGUAUGUGUGUGCGUGUGUGUGUGUGUGUGUUGUACCCGAGUGUGUGUUGAGCCUAUCUGUCCAGGGAACCAGAUUGGUGUCCGAGAUCUCUUGCGGUCGCACUAGUGUGGAAUUCUCGGGUGUCAAGG
B13: ENSMUSG00000028439.156|Fam219a (ssRNA)
RNA: GGGAGUUCUACAGUCCGACGAUCGCUUCGAUAUCCGCAUGCUAUCACCCUAGCUCAAAGUCCAGGAGCCAGGCUUCCAGAAAGGCUCUUCAAGAGCAAGCUUAAGGAAAUACAGUGAGCCAAGUGGCUGUAUGAUAUGGUAUGGUAUGGUAUGGUAUGGUAUGGUAUGGUAUGCACAUGUGUGUGCAUGUGUGUGUGCCUGUGUGUGUGCGUGUGCGUGUGUGUAUGUGUGUGCGUGUGUGUGUGUGUGUGUUGUACCCGAGUGUGUGUUGAGCCUAUCUGUCCAGGGAACCAGAUUGGUGUCCUCUUGCGGUCGCACUAGUGUGGAAUUCUCGGGUGUCAAGG

Whole data set: some 9,900 sequences, median “r (bound/input frequency ratio)” near 0.7, cut for the highest 2% near 6.5. Only a selection was taken, and the highest values are over-represented in it overall.

TDP-43, sequence (Q13148 whole entry): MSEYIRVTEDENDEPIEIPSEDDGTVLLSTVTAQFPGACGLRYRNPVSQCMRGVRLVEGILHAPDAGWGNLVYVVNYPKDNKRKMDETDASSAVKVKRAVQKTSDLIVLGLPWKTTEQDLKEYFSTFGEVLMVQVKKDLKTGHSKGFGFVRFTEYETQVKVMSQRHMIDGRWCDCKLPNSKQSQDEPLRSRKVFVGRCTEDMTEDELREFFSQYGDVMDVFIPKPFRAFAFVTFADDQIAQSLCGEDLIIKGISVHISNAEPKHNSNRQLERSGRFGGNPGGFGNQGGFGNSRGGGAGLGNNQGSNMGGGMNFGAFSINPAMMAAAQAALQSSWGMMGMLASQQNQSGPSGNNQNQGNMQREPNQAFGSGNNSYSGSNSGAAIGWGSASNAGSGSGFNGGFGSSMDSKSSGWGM

For the assay, the target named is TDP-43 (Homo sapiens, UniProt Q13148 1-414). Nature of the assay: RNA Bind-n-Seq with designed 260-mer pool; 25 mM Tris-HCl, 150 mM KCl, 3 mM MgCl2, BSA (printed 500 mg/mL), 20 units/mL SUPERase IN; pH not stated; 500 nM RNA pool, 1 h, 4 C; TDP-43 5, 50, 500 nM; high values mean tight binding. The note with it: protein: recombinant; tags: SBP (GST cleaved off with PreScission; pGEX-GST-SBP). The essentials:
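For each oligo, R gives binding as its mapped-read-normalized abundance after pulldown divided by its abundance in input. Bead-captured SBP-tagged TDP-43 (5, 50 or 500 nM) was incubated with 500 nM of an in vitro-transcribed 260-nt 3′ UTR oligo pool for 1 h at 4 °C in 25 mM Tris-HCl, 150 mM KCl, 3 mM MgCl2, BSA and SUPERase IN on streptavidin beads. Washed, biotin-eluted RNA was reverse transcribed, PCR-amplified and sequenced.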
For the molecule B1, the binding signal is 0.372 R (bound/input frequency ratio).

In the case of B2, the binding signal was 0.271 R (bound/input frequency ratio).

On to B3, for which the binding signal is 0.101 R (bound/input frequency ratio).

In the case of B4, the binding signal is 1.64 R (bound/input frequency ratio).

Consider B5, for which the binding signal was 8.95 R (bound/input frequency ratio).

Consider B6, for which the binding signal is 5.83 R (bound/input frequency ratio).

On to B7, for which the binding signal was 2.37 R (bound/input frequency ratio).

In the case of B8, the binding signal is 8.28 R (bound/input frequency ratio).

For B9, the binding signal is 0.521 R (bound/input frequency ratio).

As to B10, the binding signal was 0.631 R (bound/input frequency ratio).

On to B11, for which the binding signal was 0.266 R (bound/input frequency ratio).

In the case of B12, the binding signal is 7.39 R (bound/input frequency ratio).

As for B13, the binding signal was 6.74 R (bound/input frequency ratio).

The values above are taken from publication PMC12864922, “TDP-43 directly inhibits mRNA accumulation in neurites through modulation of mRNA stability”.
